Measurements published in PubChem BioAssay (NCATS).
Results filed as inconclusive are left out. Calls of active or inactive are those of the source. Calls follow the shape of the dose curve; as a rule, active = well fitted inhibition curve with a large enough effect; inconclusive = small, poorly fitted or top-dose-only effect; inactive = flat fitted curve, though single readings scatter.

Assays:
Test in all cases: qHTS profiling for inhibitors of Plasmodium falciparum proliferation (AID 504749); also: nearly all actives have a fitted effect of over 60% in size
Details in all cases: P. falciparum in erythrocytes, SYBR Green DNA, 72 h; series mostly up to 28.7 µM
CP256 = test system: CP256
In short: (§1)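 Parasite proliferation within erythrocytes, 72 h exposure. Endpoint: SYBR Green I fluorescence after overnight lysis at room temperature. Controls: 0.29 uM artemisinin, DMSO.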

CP260 = test system: CP260
In short: as §1

CP262 = test system: CP262
In short: as §1

CP265 = test system: CP265
In short: as §1

CP266 = test system: CP266
In short: as §1

CP268 = test system: CP268
In short: as §1

CP269 = test system: CP269
In short: as §1

CP286 = test system: CP286
In short: as §1

CP291 = test system: CP291
In short: as §1

CP297 = test system: CP297
In short: as §1

CP305 = test system: CP305
In short: as §1

CP325 = test system: CP325
In short: as §1

CP329 = test system: CP329
In short: as §1

CP335 = test system: CP335
In short: as §1

DFO2036 = test system: DFO2036
In short: as §1

DIV14 = test system: DIV14
In short: as §1

DIV17 = test system: DIV17
In short: as §1

DIV30 = test system: DIV30
In short: as §1

Dd2 = test system: Dd2
In short: as §1

ECU = test system: ECU
In short: as §1

FAB9 = test system: FAB9
In short: as §1

GB4 = test system: GB4
In short: as §1

HB3 = test system: HB3
In short: as §1

ICS = test system: ICS
In short: as §1

JCK = test system: JCK
In short: as §1

N140 = test system: N140
In short: as §1

P93_24 = test system: P93_24
In short: as §1

P94_40 = test system: P94_40
In short: as §1

PAD = test system: PAD
In short: as §1

PC15 = test system: PC15
In short: as §1

PC26 = test system: PC26
In short: as §1

PC49 = test system: PC49
In short: as §1

SC27B = test system: SC27B
In short: as §1

TAB109 = test system: TAB109
In short: as §1

TAB113 = test system: TAB113
In short: as §1

TAB165 = test system: TAB165
In short: as §1

W2 = test system: W2
In short: as §1

Measured: Potency

O=C(O)[C@@H](O)[C@@H](O)[C@H](O)C(=O)CO
inactive: CP256 | CP260 | CP262 | CP265 | CP266 | CP268 | CP269 | CP286 | CP291 | CP297 | CP305 | CP325 | CP329 | CP335 | DFO2036 | DIV14 | DIV17 | DIV30 | Dd2 | ECU | FAB9 | GB4 | HB3 | ICS | JCK | N140 | P93_24 | P94_40 | PAD | PC15 | PC26 | PC49 | SC27B | TAB109 | TAB113 | TAB165 | W2
